# PubChem BioAssay (NCI)
# This is part of a sample that, as a whole, favours compounds with a hit. Of some 83,000 tested, about 20% had one in any assay.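 Cell lines were cultured in 96-well plates, exposed to a single compound concentration, and assessed for percent growth 48 hours later.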 Values without a mark were called inactive. Calls of active or inactive are those of the source. How the source made its calls: active means growth percent below 10; inactive means the rest.
# Legend:
# Test in all cases: NCI-60 one-dose screen, 48 h (100 = growth as untreated, 0 = no growth, -100 = all killed)
# Settings in all cases: 10 µM unless noted
# HCT-15 colon = test system: HCT-15 colon
# HT29 colon = test system: HT29 colon
# SNB-75 CNS = test system: SNB-75 CNS
# SNB-19 CNS = test system: SNB-19 CNS
# U251 CNS = test system: U251 CNS
# PC-3 prostate = test system: PC-3 prostate
# SK-MEL-5 melanoma = test system: SK-MEL-5 melanoma
# UACC-62 melanoma = test system: UACC-62 melanoma
# LOX IMVI melanoma = test system: LOX IMVI melanoma
# SK-MEL-28 melanoma = test system: SK-MEL-28 melanoma
# SK-MEL-2 melanoma = test system: SK-MEL-2 melanoma
# EKVX NSCLC = test system: EKVX NSCLC
# SN12C renal = test system: SN12C renal
# UO-31 renal = test system: UO-31 renal
# TK-10 renal = test system: TK-10 renal
# ACHN renal = test system: ACHN renal
# CAKI-1 renal = test system: CAKI-1 renal
# CCRF-CEM leukemia = test system: CCRF-CEM leukemia
# MOLT-4 leukemia = test system: MOLT-4 leukemia
Compound,growth (HCT-15 colon),growth (HT29 colon),growth (SNB-75 CNS),growth (SNB-19 CNS),growth (U251 CNS),growth (PC-3 prostate),growth (SK-MEL-5 melanoma),growth (UACC-62 melanoma),growth (LOX IMVI melanoma),growth (SK-MEL-28 melanoma),growth (SK-MEL-2 melanoma),growth (EKVX NSCLC),growth (SN12C renal),growth (UO-31 renal),growth (TK-10 renal),growth (ACHN renal),growth (CAKI-1 renal),growth (CCRF-CEM leukemia),growth (MOLT-4 leukemia)
O=[N+]([O-])c1ccc(NC(=S)N/N=C/c2cc3ccccc3n3nnnc23)cc1,27.3%,99.8%,58.2%,29.8%,30.2%,34.5%,71%,65.4%,39.2%,79%,49.3%,36.6%,58.5%,-1.57% (active),56.8%,29.9%,25.4%,11.3%,20.4%
NC(=NCc1ccccc1)C(N=Nc1ccccc1)C(=O)NCc1ccccc1 (stereo not given),49.1%,18.3%,96.9%,63.4%,26.7%,62.7%,103%,76.6%,42.7%,106%,107%,82.5%,58.6%,68.3%,69.6%,92.1%,54%,76%,61%
N#Cc1cccc(-c2ccc3c(c2)NC(=O)/C3=C\c2ccc[nH]2)c1,14.3%,53.7%,58.2%,91.2%,92.8%,70.2%,36.6%,42.7%,66.1%,83.5%,81.2%,25.2%,87.6%,65.6%,32.3%,57.8%,51.8%,69.7%,68.2%
Cn1nc(CC#N)c2c(=N)n(N)cnc21,111%,116%,87.4%,111%,99.4%,96.2%,111%,103%,103%,121%,113%,94.4%,98.6%,80.1%,104%,108%,95.3%,126%,94.7%
CCN(CC)CCn1c(=O)c2cc(OC)c(OC)cc2c2ccc3cc4c(cc3c21)OCO4,54.7%,17.1%,47.9%,27.1%,22.7%,48%,36.1%,16.8%,-42.2% (active),53.4%,93.2%,83.9%,32.9%,22.8%,67.6%,10.2%,17.3%,2.85% (active),-9.32% (active)
O=C(CCN1CCCC1)Nc1ccc2c(NCCCc3ccccc3)c3ccccc3nc2c1,36.3%,3.74% (active),23%,24.6%,-58.9% (active),-0.52% (active),67.4%,43.5%,-87% (active),66.1%,38.9%,40.8%,14%,31.8%,5% (active),33.1%,27.5%,-11.8% (active),-18.5% (active)
Cc1ccc(CNc2c3ccccc3nc3cc(NC(=O)CCN4CCCC4)ccc23)cc1,7.15% (active),0.938% (active),4.1% (active),17.8%,-55.3% (active),-0.231% (active),42.3%,36.1%,-86.4% (active),53.6%,40.2%,39.3%,2.87% (active),3.83% (active),-20% (active),12.3%,7.04% (active),-31.5% (active),-33.5% (active)
ClC1=C(Br)C(Br)(Br)C(=C(Br)Br)C1(Br)Br,79.2%,82.5%,96.6%,93.9%,94.5%,82.8%,92.6%,81.2%,77.9%,102%,110%,111%,95.5%,71.7%,80.4%,78.6%,61.3%,25.1%,74.5%
O=C(c1nc2ccccc2[nH]1)C1C(c2ccc(Cl)cc2)C2CC3CCCC[C@H]3N2[C@@]12C(=O)Nc1cc(Cl)ccc12 (stereo not given in full),30.2%,26%,34.4%,59%,49.3%,31.9%,50.1%,59.3%,35%,72%,66.7%,34.5%,48%,20.1%,46.4%,40.5%,20.6%,30.2%,7.41% (active)
COc1cccc(-c2nc3occn3c2-c2ccnc(NCCCNS(=O)(=O)c3ccc(C(F)(F)F)cc3)n2)c1,85.3%,73.5%,103%,105%,84.1%,75.9%,68.6%,67.3%,87.5%,97.5%,92.3%,92.8%,85.4%,71.5%,106%,89.3%,75.3%,93.9%,69%
